14-3-3 Bad inh: disrupts binding of bovine 14-3-3 zeta to phospho-Bad peptide; 0.71% of 220,000 active; TR-FRET 14-3-3zeta/Dy647-pBad peptide displacement, 1 h; inhibition, % at 21.7 µM;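 active means inhibition above about 70%, limit read from the data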;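 further: 0% = full 14-3-3 plus peptide FRET controls and 100% = background without 14-3-3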
Target sequence (P63103 whole entry, looked up): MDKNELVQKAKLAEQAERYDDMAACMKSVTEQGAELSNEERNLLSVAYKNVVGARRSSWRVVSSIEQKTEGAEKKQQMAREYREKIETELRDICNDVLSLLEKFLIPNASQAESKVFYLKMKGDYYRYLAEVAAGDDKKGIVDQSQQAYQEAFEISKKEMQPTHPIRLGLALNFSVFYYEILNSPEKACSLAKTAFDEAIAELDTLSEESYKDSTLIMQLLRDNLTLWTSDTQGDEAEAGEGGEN
Bim-Mcl-1: human Bim-Mcl-1 interaction inhibition; Q07820; Bead-based flow cytometry, Bim peptide-Mcl-1 binding; inhibition, % at 10 µM; 0.1% of 190,000 active; AID 1009; in the data active means inhibition above about 40%;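 further: 0% = no compound tracer wells and 100% = peptide blocker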
Target sequence (Q07820 whole entry, looked up): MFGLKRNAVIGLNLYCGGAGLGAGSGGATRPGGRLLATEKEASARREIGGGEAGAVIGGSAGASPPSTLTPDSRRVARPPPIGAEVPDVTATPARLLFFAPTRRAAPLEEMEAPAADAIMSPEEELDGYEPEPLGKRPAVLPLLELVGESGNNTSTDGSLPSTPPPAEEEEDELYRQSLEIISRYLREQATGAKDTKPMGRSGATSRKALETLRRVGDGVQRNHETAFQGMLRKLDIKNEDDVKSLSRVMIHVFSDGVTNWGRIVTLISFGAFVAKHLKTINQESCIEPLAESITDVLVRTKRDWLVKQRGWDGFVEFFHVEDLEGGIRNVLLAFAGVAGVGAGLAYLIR
Mcl1-Noxa inh: disrupts binding of human Mcl-1 to Noxa peptide | 1.5% of 220,000 active | Q07820 | TR-FRET Mcl-1/Noxa peptide binding, 2 h | AID 1022 | inhibition, % at 21.7 µM;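 active means compounds that cut the protein-peptide binding signal by more than 50% relative to plate controls in a single-dose test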;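 further: His-tagged Mcl-1 with rhodamine Noxa BH3 peptide and terbium anti-His antibody; 0% = Mcl-1 plus Noxa peptide wells and 100% = peptide-only wells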
p47phox inh: p47phox (human) inhibition. P14598. p47phox/p22phox peptide binding, fluorescence polarization, 2 h. inhibition, % at 24.7 µM. 0.53% of 220,000 active. AID 1274;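 active means inhibition above about 30%, limit read from the data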;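 further: 0% = p47phox with labelled peptide and 100% = labelled peptide alone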
Mcl1-Bid inh: Mcl-1/Bid interaction inhibition. Q07820. TR-FRET Mcl-1/Bid-Dy647 peptide binding, 1536-well. inhibition, % at 21.7 µM. 0.97% of 220,000 active. AID 1021;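 active means compounds that cut the binding signal by more than half at the single screening dose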;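 further: His-tagged Mcl-1 with europium anti-His antibody binding Bid BH3 peptide; 0% = Mcl-1 plus peptide wells and 100% = peptide-only wells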
An asterisk follows results filed as active; / = no result given; [ ] = dose if it differs, or a comment. An excerpt weighted towards active compounds, which were near 3.1% of everything screened.

SMILES	14-3-3 Bad inh	Bim-Mcl-1	Mcl1-Noxa inh	p47phox inh	Mcl1-Bid inh
CCN(CC)C(=O)CC(c1cc(OC)c(OC)c(OC)c1)c1c(OC)cc(OC)c2ccc(=O)oc12 (stereo not drawn)	0.3	/	-11.5	-12.3	-62.1
CCN1C(=O)/C(=C\c2ccc(-c3ccc([N+](=O)[O-])cc3OC)o2)SC1=Nc1cccc(C(=O)O)c1	59.6	-6.0	97.9*	-11.8	69.7*
CCOC(=O)c1[nH]c(C)c(C(=O)OCCOc2cccc(C)c2)c1C	7.0	20.0	10.2	3.3	-18.1
Cc1nn(CC(=O)N/N=C/c2ccc3c(c2)OCO3)c(C)c1Br	80.5*	-7.0	-4.5	4.1	-13.1
CC(=O)Oc1ccc(C(c2ccc(OC(C)=O)cc2)c2ccccn2)cc1	-5.2	-2.0	32.0	-2.0	86.9*
CN(CC#CC(O)(c1ccccc1)c1ccccc1)C(C)(C)C	3.6	/	-1.2	-7.8	-1.3
O=C(Nc1cccc(S(=O)(=O)NC2=NCCCCC2)c1)c1cc(-c2ccco2)nc2ccccc12	40.9	/	97.1*	-20.5	12.2
CSc1ccccc1NC(=O)CNCCCN1CCOCC1	38.4	/	39.1	1.6	89.1*
CC1CCCCC12NC(=O)N(CC(=O)Nc1sc3c(c1C(N)=O)CCC3)C2=O (stereo not drawn)	-4.8	-1.0	82.3*	-61.6	-60.8
N#C/C(=N\Nc1ccccc1F)c1nc(-c2ccccc2)cs1	-7.5	0.0	2.6	-4.6	3.6
C=C(C)CSc1cc(C)c(C#N)c2nc3ccccc3n12	4.3	-4.0	50.1	-0.3	-8.8
O=C(Nc1nccs1)c1cc2c(s1)-c1ccccc1OC2	6.3	0.0	15.2	13.7	-15.1
O=C(NCc1ccccn1)C(=O)Nc1nc(C23CC4CC(CC(C4)C2)C3)cs1	-20.7	1.0	-31.0	1.4	-26.2
CCOC(=O)NCc1ccc(S(=O)(=O)Nc2ccccc2C)cc1	-2.5	1.0	1.7	4.7	-13.9
CCN1CCCc2cc(CN(CCN3CCOCC3)C(=O)Nc3ccc(C)c(C)c3)ccc21	13.1	-2.0	-1.8	11.6	-35.1
CCc1ccc(CNc2ccc(N3CCN(C(C)=O)CC3)cc2)cc1	-3.7	1.0	21.1	10.8	-17.7
Cc1ccc(C(=O)Nc2ccccc2C(=O)O)cc1NC(=O)COc1c(C)cccc1C	-7.7	0.0	12.2	-15.2	-15.9
CCCCNC(=O)c1cc2n(n1)C(C(F)(F)F)CC(c1ccccc1)N2 (stereo not drawn)	-9.7	-2.0	13.3	57.4*	2.0
N#Cc1c(Nc2cccc(F)c2)sc2c(O)cc(=O)[nH]c12	-0.1	3.0	54.3*	-44.4	-135.7
CCC(=O)Nc1nc(C)c(-c2csc(Nc3ccc(S(=O)(=O)Nc4cc(C)on4)cc3)n2)s1	8.8	1.0	9.8	-22.6	-3.5
O=C(N[C@@H](Cc1ccccc1)C(=O)O)c1ccncc1	7.1	-1.0	25.3	-6.2	94.4*
O=C(CNC(=O)c1ccccc1Br)N/N=C/c1cc(Br)ccc1O	92.6*	0.0	1.1	-1.0	-28.2
S=c1[nH]nc(C2(c3ccccc3)CCCC2)o1	-2.5	/	1.6	2.2	-99.8
Cc1ccc2nsnc2c1NC(=O)COc1ccccc1F	1.4	-2.0	9.6	4.5	-25.7
O=C(OCC(=O)N1CCOCC1)c1cccc(S(=O)(=O)N2CCCc3ccccc32)c1	7.2	/	-4.9	-11.4	-14.1
SMILES	14-3-3 Bad inh	Bim-Mcl-1	Mcl1-Noxa inh	p47phox inh	Mcl1-Bid inh
O=C(c1ccco1)N1CCN(Cc2ccc(Cl)cc2)CC1	78.2*	-1.0	17.9	-3.9	31.1
Cn1c(CSCc2ccc(Cl)cc2)nnc1SCC(=O)Nc1nc2ccccc2s1	-6.3	-1.0	0.6	-12.4	62.0*
CC(C)(C)NC(=O)c1ccccc1-c1nc(-c2ccccc2Cl)no1	-5.5	-1.0	-8.6	43.1*	-0.8
COc1cc(N2CCCC2)c(OC)cc1/C=C(/C#N)c1ccc(F)cc1	-4.4	-9.0	72.1*	-14.5	-5.4
Nc1ccc(Nc2nc(-c3ccncc3)cs2)cc1	-14.4	5.0	41.9	-9.9	-91.7
CCN1C(=O)/C(=C\N(C)C)S/C1=N\S(=O)(=O)c1ccccc1	91.8*	4.0	12.5	-10.7	-18.4
O=C(CCNc1ccc(Cc2ccncc2)cc1)c1ccc([N+](=O)[O-])cc1	-7.6	-1.0	10.1	0.2	-35.8
COC(=O)CSc1ncnc2c1sc1nc(-c3ccco3)c3c(c12)CC(C)(C)OC3	/	1.0	75.8*	-23.8	-61.2
COc1ccccc1/C=C1/SC(=O)N(CCC(=O)Nc2ccc(S(=O)(=O)Nc3nccs3)cc2)C1=O	-1.8	-4.0	77.9*	-48.1	-134.9
C(=N\Nc1nc(Nc2ccccc2)nc(N2CCCCC2)n1)/c1ccco1	-9.3	0.0	21.3	134.8*	-20.5
COc1ccc(Cn2c(SCc3ccc(C)cc3)nc3cc(OC)c(OC)cc3c2=N)cc1Cl	5.5	-2.0	-3.5	35.0*	15.2
Cc1nn(C(C)C(=O)NCC2CCCO2)c(C)c1[N+](=O)[O-] (stereo not drawn)	-11.0	0.0	-11.8	3.2	-25.4
CCN(CC)S(=O)(=O)c1ccc2nnn(O)c2c1	-12.7	0.0	15.1	-1.0	7.5
Cc1ccc(C(=O)Nc2ccccc2SCC2CSc3nc4ccccc4c(=O)n32)cc1 (stereo not drawn)	-3.0	-1.0	5.8	1.3	52.8*
O=C1C=CC(=O)N1c1ccc(Sc2ccc([N+](=O)[O-])cc2)cc1	23.2	/	72.9*	-6.3	39.7
CNc1sc(C(=O)c2ccccc2F)c(N)c1-c1nc2ccccc2s1	5.4	0.0	85.9*	-7.1	-33.2
Cc1cc(OCC(=O)Nc2ccc(CN3CCCCC3)cc2)ccc1Cl	-5.6	-2.0	8.5	-1.0	-1.1
CCC(C(=O)NC1CCCC1)N(C(=O)Cn1nnc(-c2ccc(C)o2)n1)c1cnc2ccccc2c1 (stereo not drawn)	77.6*	-1.0	18.6	1.2	-37.1
COc1cc(OC)cc(C(=O)N[C@H](C(=O)OCC(=O)NC(=O)c2cccn2C)C(C)C)c1	-13.0	0.0	15.7	-7.4	91.8*
O=C(Nc1ccc(-c2nc3ccc(NC(=O)c4cccs4)cc3[nH]2)cc1)c1cccs1	81.8*[fluorescence artefact?]	-11.0	64.9*	-15.4	84.0*
COC(CN1C(=O)C(=O)/C(=C(/O)c2ccccc2)C1c1ccccn1)OC (stereo not drawn)	9.6	-3.0	9.3	6.8	7.6
O=C1c2ccccc2C(=O)N1CCCCN(C(=O)c1cccc([N+](=O)[O-])c1)c1ccc(Cl)cc1	54.3	-1.0	0.5	-1.7	53.8*
CC1CCc2c(C(=O)Nc3ccc(N4CCOCC4)cc3)csc2C1 (stereo not drawn)	4.9	-1.0	67.0*	-6.5	-2.8
N#Cc1c(C#N)c(O)c2ccccc2c1O	5.1	/	31.9	-11.6	-200.8
COc1cc2c(cc1OC)C(c1ccc(-c3cc(Cl)ccc3Cl)o1)=NCC2	38.6	0.0	12.1	50.8*	17.8
CCOc1ccccc1Nc1nc(-c2sc(NC(=O)c3ccccc3)nc2C)cs1	40.2	-1.0	31.3	-13.3	-45.8
N#C/C(=N\Nc1ccc(S(=O)(=O)N2CCc3ccccc32)cc1)C(N)=S	-14.0	2.0	59.7*	-24.0	-7.2
COc1ccc(/C(C)=N/Nc2cccc(C(=O)O)c2)cc1OC	-1.2	0.0	15.0	-2.3	-14.4
COc1ccc(CCn2c(SCC(=O)Nc3cc(C)on3)nc3ccsc3c2=O)cc1OC	19.5	-1.0	-12.2	48.5*	37.5
COc1cc(/C=N/NC(=O)C(Cc2c[nH]c3ccccc23)NC(=O)OCC(C)C)cc([N+](=O)[O-])c1O (stereo not drawn)	2.0	-2.0	51.9*	-1.4	-40.6

Screens from PubChem.
